Measurements reported in paper PMC4336329 (PLoS ONE, 2015).
Out of some 310,000 compounds screened, about 14,000 (4.5%) showed an effect of 50% or more. Effects have a minus sign here. Only a selection was taken, and strong results are over-represented in it overall.

biological target: human ether-à-go-go-related gene (hERG) potassium channel (human, UniProt Q12809); assay: primary screen, population patch clamp on CHO cells stably expressing hERG; higher = less effect of the substance
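Also: peak tail current of the secondary pulse compared with the same well before compound.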

Sequence of human ether-à-go-go-related gene (hERG) potassium channel (Q12809 whole entry, looked up): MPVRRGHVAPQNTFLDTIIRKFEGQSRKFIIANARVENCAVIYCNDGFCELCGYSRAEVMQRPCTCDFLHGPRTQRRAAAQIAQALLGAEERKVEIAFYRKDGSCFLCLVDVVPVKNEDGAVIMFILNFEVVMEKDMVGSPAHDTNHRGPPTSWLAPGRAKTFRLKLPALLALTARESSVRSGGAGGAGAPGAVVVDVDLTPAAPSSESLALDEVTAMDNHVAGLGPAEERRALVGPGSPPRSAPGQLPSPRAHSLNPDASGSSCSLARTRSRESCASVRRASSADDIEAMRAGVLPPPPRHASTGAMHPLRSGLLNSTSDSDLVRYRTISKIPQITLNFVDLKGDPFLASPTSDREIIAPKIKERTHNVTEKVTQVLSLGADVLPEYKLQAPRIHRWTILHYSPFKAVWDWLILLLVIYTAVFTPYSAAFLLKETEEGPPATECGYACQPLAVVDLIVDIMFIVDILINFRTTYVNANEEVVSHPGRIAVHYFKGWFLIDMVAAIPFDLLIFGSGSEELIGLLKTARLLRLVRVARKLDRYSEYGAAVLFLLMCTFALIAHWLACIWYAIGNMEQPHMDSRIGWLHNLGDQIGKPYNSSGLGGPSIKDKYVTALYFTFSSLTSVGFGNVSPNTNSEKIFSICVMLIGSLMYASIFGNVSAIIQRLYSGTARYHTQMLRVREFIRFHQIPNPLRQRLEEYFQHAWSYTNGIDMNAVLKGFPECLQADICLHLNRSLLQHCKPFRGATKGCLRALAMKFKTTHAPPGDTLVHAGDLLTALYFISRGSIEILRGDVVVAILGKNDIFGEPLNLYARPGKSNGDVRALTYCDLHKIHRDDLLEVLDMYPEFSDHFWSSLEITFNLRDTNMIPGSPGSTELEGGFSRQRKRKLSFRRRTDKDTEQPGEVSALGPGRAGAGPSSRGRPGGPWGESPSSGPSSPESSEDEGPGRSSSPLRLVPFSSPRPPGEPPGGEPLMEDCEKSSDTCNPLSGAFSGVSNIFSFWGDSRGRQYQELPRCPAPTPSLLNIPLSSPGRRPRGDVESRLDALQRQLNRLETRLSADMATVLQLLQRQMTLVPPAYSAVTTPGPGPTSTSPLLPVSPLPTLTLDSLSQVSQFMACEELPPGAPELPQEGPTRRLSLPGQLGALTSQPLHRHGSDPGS

Point of comparison: N#Cc1c(N)n[nH]c1Cc1cccc2ccccc12, “hERG current change (%, negative = inhibition) at 10uM” value 12.3%. Against it:
- Cn1cc(CN2CCN(c3cnccn3)CC2)c(-c2cccc(Cl)c2)n1 — lower, 6.29%
- COc1cc2c(cc1OC)C(C(=O)N1CCOCC1)C(c1cccs1)N(C)C2=O (centres unmarked) — lower, 4.09%
- COc1cc2c(cc1OC)C(C(=O)N1CCN(c3ccccn3)CC1)C(c1cccs1)N(C)C2=O (centres unmarked) — lower, -38%
- COc1cc2c(cc1OC)C(C(=O)N1CCN(c3ccccc3)CC1)C(c1cccs1)N(C)C2=O (centres unmarked) — lower, -68.1%
- O=C(O)CN(Cc1ccco1)S(=O)(=O)c1ccccc1 — lower, 11.6%
- Nc1nnc(SCC(=O)Nc2cccc(S(=O)(=O)N3CCCCC3)c2)s1 — lower, -12.8%
- CCCC[C@@H]1C[C@H]1[C@@H](NC(=O)c1cccs1)c1ccc(Cl)cc1 — lower, -9.44%
- CCCC[C@@H]1C[C@H]1[C@@H](NC(=O)c1ccco1)c1ccc(Cl)cc1 — lower, -50.2%
- CCCC[C@@H]1C[C@H]1[C@@H](NC(=O)c1ccco1)c1ccc(C(=O)OC)cc1 — lower, -34%
- CC(=O)NC(Cc1ccccc1C)C(=O)NC1CCN(C(=O)c2cccc(C)c2)CC1 (centres unmarked) — higher, 34.5%
- O=C(CCSCCC(=O)NCc1ccco1)NCc1ccco1 — lower, 6.38%
- Cc1ccc(-c2nnc3ccc(SCC(=O)NCc4ccco4)nn23)cc1 — lower, -6.59%
- O=C(CSc1ncc(-c2ccccc2)nn1)NCc1ccco1 — lower, -23.6%
- CCOc1ccc(-c2nnc3ccc(SCC(=O)NCc4ccco4)nn23)cc1 — lower, -8.72%
- O=C(CSc1ccc2nnc(-c3ccccn3)n2n1)NCC1CCCO1 (centres unmarked) — lower, -8.53%
- O=C(CSc1nc(-c2ccccc2)c(-c2ccccc2)[nH]1)NCc1ccco1 — lower, -1.63%
- Cc1ccc(NC(=O)CSCC(=O)NCc2ccco2)cc1 — lower, -0.0131%
- O=C(CSc1ccc2nnc(-c3ccccn3)n2n1)NCc1ccco1 — lower, -63.1%
- O=C(CSCC(=O)NCc1ccco1)NCc1ccco1 — lower, -66%
- O=C(CSc1ccc2nnc(-c3ccccc3)n2n1)NCc1ccco1 — lower, -72.2%
- O=C(CSc1nnc(-c2ccccc2)c(-c2ccccc2)n1)NCc1ccco1 — lower, -55.5%
- O=C(CSc1ccc2nnc(-c3ccncc3)n2n1)NCc1ccco1 — lower, -25.8%
- Cc1cc(C(=O)N/N=C/c2ccc([N+](=O)[O-])o2)c(C)o1 — lower, -7.72%
- CNC(=O)c1ccc(NC(=O)/C=C/c2cccc(F)c2)cc1 — lower, -18.3%
- Cn1nc(NC(=O)C2CCC2C(=O)O)c2c(F)cccc21 (centres unmarked) — lower, -0.347%
- Cc1ccc(OCCOc2ccc(Br)cc2)c([N+](=O)[O-])n1 — lower, -6.68%
- COc1ccc(CNC(=O)C(C)c2ccc([N+](=O)[O-])cc2)cc1 (centres unmarked) — lower, -21.2%
- O=C(Nc1ccc2c(c1)OCO2)c1ccc(Cl)s1 — lower, -2.22%
- O=C(CSc1ccc2nnc(-c3ccc(F)cc3)n2n1)NCc1ccco1 — lower, -21.7%
- O=C(CSc1ccc2nnc(-c3cccc(F)c3)n2n1)NCc1ccco1 — lower, -65.5%
- COc1ccc(-c2nnc3ccc(SCC(=O)NCc4ccco4)nn23)cc1OC — lower, -28.3%
- Cc1ccc(S(=O)(=O)Nc2ccc3[nH]ccc3c2)cc1 — lower, -9.71%
- CCOC(=O)C1(CCOC)CCN(CC(C)Cc2ccc3c(c2)OCO3)CC1 (centres unmarked) — lower, -43.1%
- CCOC(=O)C1(CCc2ccccc2)CCN(Cc2ccc3c(c2)OCCO3)CC1 — lower, -84.4%
- OCC1(CCOc2ccccc2)CCN(Cc2ccc3c(c2)OCCO3)CC1 — lower, -75.1%
- CCOC(=O)C1(Cc2ccccc2)CCN(Cc2ccc3c(c2)OCCO3)CC1 — lower, -33.1%
- CCOC(=O)C1(CCc2ccccc2)CCN(C(=O)CN2CCOC2=O)CC1 — higher, 14.6%
- CCOC(=O)C1(CCOc2ccccc2)CCN(Cc2ccc3c(c2)OCCO3)CC1 — lower, -73.3%
- O=C1/C(=C\c2ccco2)SC(=S)N1Cc1ccccc1 — lower, 10.8%
- N#Cc1ccc(Oc2ccc(NC(=O)C3CC=CCC3C(=O)O)cc2)cc1 (centres unmarked) — higher, 12.9%
- O=C1OC2(c3ccccc3)C3CCCC2C13 — lower, 11.1%
- O=S(=O)(c1cccs1)N1CCN(c2ccc(F)cc2)CC1 — lower, -43.1%
- O=C(Nc1cccc(OCC(=O)N2CCOCC2)c1)c1cccc([N+](=O)[O-])c1 — higher, 25.9%
- CC(=O)Oc1ccccc1N1C(=O)c2ccc(C(=O)O)cc2C1=O — lower, 11.3%
- Oc1ccccc1OCc1nc2ccccc2s1 — lower, -13.7%
- Cc1nc2ccc(C(=O)N/N=C/c3ccccc3O)cc2[nH]1 — lower, 9.25%
- CCCCc1nc(C(N)=O)c2[nH]c(=O)n(-c3ccc(OC)cc3OC)c2n1 — lower, 1.88%
- CCC(CC)C(=O)c1c[nH]c(C(=O)N2CCN(c3ccccc3F)CC2)c1 — higher, 25.2%
- COc1ccccc1-n1c(CCC(=O)O)ccc1-c1ccccc1 — lower, -12.9%
- Cc1ccc(NC(=O)C[n+]2cc(-c3ccccc3)n3c2CCC3)c(C)c1.[Cl-] — lower, -9.62%
- Cc1ccc(-n2c(-c3ccccc3)n[nH]c2=S)c(C)c1 — lower, 7.9%
- Br.COc1ccccc1N1Cc2ccccc2C1 — lower, -13.2%
- COc1ccccc1-n1c(-c2ccccc2)c[n+]2c1CCc1ccccc1-2.[Br-] — lower, -74.1%
- Cc1ccc(-n2c(-c3ccccc3)c[n+]3c2CCc2ccccc2-3)c(C)c1.[Br-] — lower, -93%
- O=C(/C=C/c1ccco1)NC(=S)Nc1ccccn1 — lower, -3.42%
